The values below come from PMC7862700, “An all-to-all approach to the identification of sequence-specific readers for epigenetic DNA modifications on cytosine”.

Holding throughout (test): DAPPL (digital affinity profiling via proximity ligation, sequencing); 10 mM Tris-HCl pH 7.5, 50 mM NaCl, 1 mM DTT, 4% glycerol, room temperature, 30 min; GST-TFs on glutathione beads, 16-mer random dsDNA library, 0.1% formaldehyde crosslink after washing; high values mean tight binding
Conditions in all cases: protein: recombinant; tags: N-terminal GST; dsDNA, one strand shown

The target of experiment [1] is T1, ELK1 (Homo sapiens, UniProt P19419 1-428).
T1 sequence: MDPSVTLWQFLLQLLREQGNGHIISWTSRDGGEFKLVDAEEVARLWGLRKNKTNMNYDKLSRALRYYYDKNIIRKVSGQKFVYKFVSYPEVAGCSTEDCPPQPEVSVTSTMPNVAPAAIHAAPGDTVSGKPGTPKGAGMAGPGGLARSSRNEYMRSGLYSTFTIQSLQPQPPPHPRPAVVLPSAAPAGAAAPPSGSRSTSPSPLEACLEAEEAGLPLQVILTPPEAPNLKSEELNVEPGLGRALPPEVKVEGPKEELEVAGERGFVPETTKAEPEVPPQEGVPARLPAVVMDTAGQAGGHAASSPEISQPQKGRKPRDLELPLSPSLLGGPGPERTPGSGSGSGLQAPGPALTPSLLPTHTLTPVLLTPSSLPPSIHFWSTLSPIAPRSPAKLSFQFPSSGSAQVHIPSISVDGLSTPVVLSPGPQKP
The method, boiled down:
(§1)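 Binding signal is each hexamer's read frequency for a factor divided by its frequency in the tag-only sample. The factors were GST-fused human transcription factors from yeast, captured on glutathione beads, DNA-barcoded and pooled with that sample. Pools were incubated with 200 nmole of a random double-stranded 16-mer DNA library in Tris/NaCl/DTT/glycerol buffer at room temperature for 30 min, then washed, crosslinked with 0.1% formaldehyde, proximity-ligated with BsaI/T4 ligase (1 h, 37 °C), PCR-amplified and sequenced on an Illumina NextSeq500.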

Experiment [2] addresses ELF4 (Homo sapiens, UniProt Q99607 1-663). The method, boiled down: as §1
The target of experiment [3] is T2, ETV2 (Homo sapiens, UniProt O00321 1-342).
T2 sequence: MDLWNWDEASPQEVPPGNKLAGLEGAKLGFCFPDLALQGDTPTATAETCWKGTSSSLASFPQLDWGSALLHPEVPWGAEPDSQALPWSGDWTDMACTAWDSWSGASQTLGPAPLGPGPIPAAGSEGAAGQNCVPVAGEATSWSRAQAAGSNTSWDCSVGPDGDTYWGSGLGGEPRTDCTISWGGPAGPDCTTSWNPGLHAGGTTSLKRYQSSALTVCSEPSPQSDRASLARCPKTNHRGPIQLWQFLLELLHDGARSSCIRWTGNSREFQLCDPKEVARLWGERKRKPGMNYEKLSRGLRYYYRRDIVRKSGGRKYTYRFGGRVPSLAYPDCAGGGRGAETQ
The method, boiled down: as §1

Experiment [4] addresses ETV6 (Homo sapiens, UniProt P41212 1-452). The method, boiled down: as §1
The target of experiment [5] is T3, ELF3 (Homo sapiens, UniProt P78545 1-371).
T3 sequence: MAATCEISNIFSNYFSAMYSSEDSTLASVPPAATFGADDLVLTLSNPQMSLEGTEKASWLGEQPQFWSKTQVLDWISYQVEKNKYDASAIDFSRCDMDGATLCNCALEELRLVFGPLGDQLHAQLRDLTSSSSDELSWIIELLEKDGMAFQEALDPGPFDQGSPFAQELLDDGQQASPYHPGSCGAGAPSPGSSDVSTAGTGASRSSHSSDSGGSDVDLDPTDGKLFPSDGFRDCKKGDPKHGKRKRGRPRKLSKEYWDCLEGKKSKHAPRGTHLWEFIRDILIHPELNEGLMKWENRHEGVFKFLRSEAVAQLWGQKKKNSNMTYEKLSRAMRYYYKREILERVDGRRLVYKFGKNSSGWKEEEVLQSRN
A digest of the protocol: as §1

Experiment [6] has as its target T4, ERF (Homo sapiens, UniProt P50548 1-548).
T4 sequence: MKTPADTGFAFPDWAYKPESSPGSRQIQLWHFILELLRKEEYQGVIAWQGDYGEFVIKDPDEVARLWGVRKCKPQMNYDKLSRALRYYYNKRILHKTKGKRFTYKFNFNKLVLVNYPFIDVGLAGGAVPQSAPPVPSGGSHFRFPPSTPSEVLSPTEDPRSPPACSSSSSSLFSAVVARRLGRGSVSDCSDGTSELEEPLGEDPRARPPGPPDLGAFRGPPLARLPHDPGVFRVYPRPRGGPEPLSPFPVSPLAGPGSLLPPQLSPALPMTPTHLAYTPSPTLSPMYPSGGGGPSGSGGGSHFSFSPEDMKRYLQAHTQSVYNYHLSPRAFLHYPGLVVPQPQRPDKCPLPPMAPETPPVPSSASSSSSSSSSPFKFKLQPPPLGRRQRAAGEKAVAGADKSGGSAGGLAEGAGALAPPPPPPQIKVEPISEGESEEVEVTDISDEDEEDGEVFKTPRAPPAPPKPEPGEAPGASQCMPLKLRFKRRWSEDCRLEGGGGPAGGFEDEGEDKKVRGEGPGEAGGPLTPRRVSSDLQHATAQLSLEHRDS
A digest of the protocol: as §1

In experiment [7] the target is T5, ETV3L (Homo sapiens, UniProt Q6ZN32 1-361).
T5 sequence: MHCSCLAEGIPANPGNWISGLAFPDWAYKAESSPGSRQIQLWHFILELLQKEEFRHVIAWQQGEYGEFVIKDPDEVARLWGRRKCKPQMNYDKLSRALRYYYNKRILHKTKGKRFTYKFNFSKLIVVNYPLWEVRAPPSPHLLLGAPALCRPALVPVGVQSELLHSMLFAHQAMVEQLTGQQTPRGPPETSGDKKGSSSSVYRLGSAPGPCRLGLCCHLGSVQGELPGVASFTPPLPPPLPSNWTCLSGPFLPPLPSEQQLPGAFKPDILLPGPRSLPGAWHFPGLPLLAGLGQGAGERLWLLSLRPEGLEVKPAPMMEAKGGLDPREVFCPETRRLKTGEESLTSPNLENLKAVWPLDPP
A digest of the protocol:
as §1

In experiment [8] the target is T6, ETS2 (Homo sapiens, UniProt P15036 1-469).
T6 sequence: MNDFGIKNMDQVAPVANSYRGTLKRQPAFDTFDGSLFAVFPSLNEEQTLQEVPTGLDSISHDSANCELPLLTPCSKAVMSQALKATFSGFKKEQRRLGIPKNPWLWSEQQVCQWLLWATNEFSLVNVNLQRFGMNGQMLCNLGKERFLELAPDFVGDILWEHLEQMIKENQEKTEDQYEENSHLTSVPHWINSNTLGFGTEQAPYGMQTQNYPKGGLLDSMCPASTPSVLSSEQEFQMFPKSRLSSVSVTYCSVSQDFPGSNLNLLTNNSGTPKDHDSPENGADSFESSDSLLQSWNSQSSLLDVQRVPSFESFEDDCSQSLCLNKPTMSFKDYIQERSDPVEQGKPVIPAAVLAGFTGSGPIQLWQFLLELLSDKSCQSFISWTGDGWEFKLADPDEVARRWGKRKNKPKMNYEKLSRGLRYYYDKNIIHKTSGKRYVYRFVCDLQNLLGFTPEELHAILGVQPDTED
The method, boiled down: as §1

Experiment [9] deals with T7, SPDEF (Homo sapiens, UniProt O95238 1-335).
T7 sequence: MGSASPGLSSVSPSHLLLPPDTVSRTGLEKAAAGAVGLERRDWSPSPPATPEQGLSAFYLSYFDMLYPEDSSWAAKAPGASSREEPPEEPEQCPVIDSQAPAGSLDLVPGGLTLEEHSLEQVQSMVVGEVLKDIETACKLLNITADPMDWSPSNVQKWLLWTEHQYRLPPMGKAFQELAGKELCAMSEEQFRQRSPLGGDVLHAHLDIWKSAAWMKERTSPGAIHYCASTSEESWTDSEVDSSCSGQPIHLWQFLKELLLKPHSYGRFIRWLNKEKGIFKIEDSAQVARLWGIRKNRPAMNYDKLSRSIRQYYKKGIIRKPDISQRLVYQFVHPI
A digest of the protocol: as §1

The target in experiment [10] is T8, ETV7 (Homo sapiens, UniProt Q9Y603 1-341).
T8 sequence: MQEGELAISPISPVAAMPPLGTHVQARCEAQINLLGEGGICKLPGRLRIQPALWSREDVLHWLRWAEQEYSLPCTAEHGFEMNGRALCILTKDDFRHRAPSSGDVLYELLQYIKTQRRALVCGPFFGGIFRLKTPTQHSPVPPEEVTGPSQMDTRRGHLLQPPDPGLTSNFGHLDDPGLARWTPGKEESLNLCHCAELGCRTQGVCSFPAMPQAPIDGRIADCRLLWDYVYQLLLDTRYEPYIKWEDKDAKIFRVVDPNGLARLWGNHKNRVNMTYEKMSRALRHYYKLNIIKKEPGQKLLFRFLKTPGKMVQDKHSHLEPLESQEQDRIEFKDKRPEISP
The method, boiled down: as §1

The target in experiment [11] is T9, ELF5 (Homo sapiens, UniProt Q9UKW6-2 1-255).
T9 sequence: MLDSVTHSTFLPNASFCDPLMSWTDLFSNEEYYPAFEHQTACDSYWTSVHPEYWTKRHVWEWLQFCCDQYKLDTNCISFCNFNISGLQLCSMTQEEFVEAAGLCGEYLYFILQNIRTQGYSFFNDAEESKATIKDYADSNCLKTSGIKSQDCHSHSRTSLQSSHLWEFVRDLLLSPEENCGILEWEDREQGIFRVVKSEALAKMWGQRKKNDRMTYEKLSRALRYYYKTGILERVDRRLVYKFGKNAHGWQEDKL
A digest of the protocol:
as §1

Experiment [12] has as its target T10, ELK4 (Homo sapiens, UniProt P28324-2 1-405).
T10 sequence: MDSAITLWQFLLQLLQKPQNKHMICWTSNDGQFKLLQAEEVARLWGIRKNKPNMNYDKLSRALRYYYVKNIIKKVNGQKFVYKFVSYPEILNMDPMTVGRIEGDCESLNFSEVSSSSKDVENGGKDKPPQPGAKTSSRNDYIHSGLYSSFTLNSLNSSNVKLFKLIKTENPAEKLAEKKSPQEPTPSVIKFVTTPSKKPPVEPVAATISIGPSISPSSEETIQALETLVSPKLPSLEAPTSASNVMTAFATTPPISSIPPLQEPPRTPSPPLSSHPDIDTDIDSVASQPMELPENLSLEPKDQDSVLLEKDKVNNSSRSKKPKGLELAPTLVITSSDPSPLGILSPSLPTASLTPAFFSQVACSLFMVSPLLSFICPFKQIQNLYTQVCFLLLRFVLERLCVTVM
A digest of the protocol:
as §1

Chain of ELF4 (Q99607 whole entry): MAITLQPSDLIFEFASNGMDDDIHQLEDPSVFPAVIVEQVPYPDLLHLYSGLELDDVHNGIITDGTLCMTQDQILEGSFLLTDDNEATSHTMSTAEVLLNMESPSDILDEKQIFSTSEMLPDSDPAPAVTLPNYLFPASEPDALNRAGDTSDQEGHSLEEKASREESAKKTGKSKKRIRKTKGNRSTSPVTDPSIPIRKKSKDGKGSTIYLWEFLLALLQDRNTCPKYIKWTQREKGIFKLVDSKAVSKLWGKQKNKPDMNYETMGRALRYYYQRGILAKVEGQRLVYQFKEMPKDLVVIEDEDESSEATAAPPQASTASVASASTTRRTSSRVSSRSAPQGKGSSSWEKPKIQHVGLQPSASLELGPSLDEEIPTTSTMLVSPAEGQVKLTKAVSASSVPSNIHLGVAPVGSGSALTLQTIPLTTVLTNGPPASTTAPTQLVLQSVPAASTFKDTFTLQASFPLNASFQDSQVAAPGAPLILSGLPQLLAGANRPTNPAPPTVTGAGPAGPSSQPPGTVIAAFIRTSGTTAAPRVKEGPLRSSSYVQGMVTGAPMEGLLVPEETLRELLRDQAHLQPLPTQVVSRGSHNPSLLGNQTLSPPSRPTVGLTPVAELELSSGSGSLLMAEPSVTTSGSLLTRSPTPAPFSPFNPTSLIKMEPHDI
Chain of ETV6 (P41212 whole entry): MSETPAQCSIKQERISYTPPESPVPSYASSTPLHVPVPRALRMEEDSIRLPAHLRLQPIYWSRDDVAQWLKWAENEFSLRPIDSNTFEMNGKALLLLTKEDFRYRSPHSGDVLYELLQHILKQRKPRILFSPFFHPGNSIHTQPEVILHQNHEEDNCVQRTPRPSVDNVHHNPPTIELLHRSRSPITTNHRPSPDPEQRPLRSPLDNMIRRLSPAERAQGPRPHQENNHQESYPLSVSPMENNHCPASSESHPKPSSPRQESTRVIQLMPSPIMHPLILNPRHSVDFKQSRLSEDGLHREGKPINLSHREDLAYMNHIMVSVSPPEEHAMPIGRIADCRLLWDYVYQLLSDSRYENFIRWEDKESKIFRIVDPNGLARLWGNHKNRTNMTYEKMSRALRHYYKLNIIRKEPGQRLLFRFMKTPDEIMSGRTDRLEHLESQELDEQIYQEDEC

As for AACGGT, the binding signal is 1.06 fold enrichment (6-mer frequency, TF over GST control) in experiment [1]; 1.03 fold enrichment (6-mer frequency, TF over GST control) in [2]; 1.05 fold enrichment (6-mer frequency, TF over GST control) in [3]; 1.01 fold enrichment (6-mer frequency, TF over GST control) in experiment [4].
Consider GAATGC, for which the binding signal in [2] was 1.05 fold enrichment (6-mer frequency, TF over GST control); in [3], 1.04 fold enrichment (6-mer frequency, TF over GST control); in experiment [5] it was 1.06 fold enrichment (6-mer frequency, TF over GST control); in experiment [6], 1.04 fold enrichment (6-mer frequency, TF over GST control); in experiment [7], 1.01 fold enrichment (6-mer frequency, TF over GST control); in experiment [8] it was 1.05 fold enrichment (6-mer frequency, TF over GST control). Also, the binding signal is 1.04 fold enrichment (6-mer frequency, TF over GST control) in experiment [9]; 1.03 fold enrichment (6-mer frequency, TF over GST control) in experiment [10]; 1.07 fold enrichment (6-mer frequency, TF over GST control) in experiment [11]; 1.01 fold enrichment (6-mer frequency, TF over GST control) in experiment [4].
Regarding ATAGTG, the binding signal in experiment [12] was 1.06 fold enrichment (6-mer frequency, TF over GST control).
